# From paper PMC11062922 (Nature Chemical Biology, 2023)
# Like-named read-outs stand apart in the source and are kept apart here.
# Assays:
# Q6ZSR9 = Q6ZSR9 (human, UniProt Q6ZSR9); settings: read-out: apparent Kd, n = 1
# SIK2 = settings: read-out: apparent Kd, n = 1
# Sequence of Q6ZSR9 (Q6ZSR9 whole entry, looked up): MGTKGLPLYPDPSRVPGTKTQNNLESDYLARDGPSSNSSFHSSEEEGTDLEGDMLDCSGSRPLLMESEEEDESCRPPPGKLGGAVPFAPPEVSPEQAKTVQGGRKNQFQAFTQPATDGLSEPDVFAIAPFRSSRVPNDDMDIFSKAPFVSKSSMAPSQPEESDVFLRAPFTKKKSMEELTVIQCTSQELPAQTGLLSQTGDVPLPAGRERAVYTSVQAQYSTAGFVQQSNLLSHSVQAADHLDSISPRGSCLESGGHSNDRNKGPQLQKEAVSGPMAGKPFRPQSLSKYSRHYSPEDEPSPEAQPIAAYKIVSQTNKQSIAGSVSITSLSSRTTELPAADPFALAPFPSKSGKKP
substance,measurement,setting,value
Lestaurtinib,potency estimated from few doses,"Q6ZSR9; compound concentrations:100 nM and 1000 nM (sheet 'Lestaurtinib' of Supplementary Table 1),run:Lestaurtinib_03172_R2,Plate:MR031",54.5 nM
same,potency estimated from few doses,"Q6ZSR9; compound concentrations:100 nM and 1000 nM (sheet 'Lestaurtinib' of Supplementary Table 1),run:Lestaurtinib_03172_R3,Plate:MR031",57.5 nM
same,potency estimated from few doses,"Q6ZSR9; compound concentrations:100 nM and 1000 nM (sheet 'Lestaurtinib' of Supplementary Table 1),run:Lestaurtinib_03252_R1,Plate:MR032",61.3 nM
same,potency estimated from few doses,"Q6ZSR9; compound concentrations:100 nM and 1000 nM (sheet 'Lestaurtinib' of Supplementary Table 1),run:Lestaurtinib_03260_R2,Plate:MR033",113 nM
same,potency estimated from few doses,"Q6ZSR9; compound concentrations:100 nM and 1000 nM (sheet 'Lestaurtinib' of Supplementary Table 1),run:Lestaurtinib_03260_R3,Plate:MR033",79.5 nM
same,potency estimated from few doses,"SIK2; compound concentrations:100 nM and 1000 nM (sheet 'Lestaurtinib' of Supplementary Table 1),run:Lestaurtinib_02339_R2,Plate:MR001",44.6 nM
same,potency estimated from few doses,"SIK2; compound concentrations:100 nM and 1000 nM (sheet 'Lestaurtinib' of Supplementary Table 1),run:Lestaurtinib_02364_R1,Plate:MR002",53.6 nM
same,potency estimated from few doses,"SIK2; compound concentrations:100 nM and 1000 nM (sheet 'Lestaurtinib' of Supplementary Table 1),run:Lestaurtinib_02367_R1,Plate:MR003",51.8 nM
same,potency estimated from few doses,"SIK2; compound concentrations:100 nM and 1000 nM (sheet 'Lestaurtinib' of Supplementary Table 1),run:Lestaurtinib_02367_R2,Plate:MR003",57.3 nM
same,potency estimated from few doses,"SIK2; compound concentrations:100 nM and 1000 nM (sheet 'Lestaurtinib' of Supplementary Table 1),run:Lestaurtinib_02367_R3,Plate:MR003",51.5 nM
same,potency estimated from few doses,"SIK2; compound concentrations:100 nM and 1000 nM (sheet 'Lestaurtinib' of Supplementary Table 1),run:Lestaurtinib_02381_R1,Plate:MR004",56.4 nM
same,potency estimated from few doses,"SIK2; compound concentrations:100 nM and 1000 nM (sheet 'Lestaurtinib' of Supplementary Table 1),run:Lestaurtinib_02381_R2,Plate:MR004",62.4 nM
same,potency estimated from few doses,"SIK2; compound concentrations:100 nM and 1000 nM (sheet 'Lestaurtinib' of Supplementary Table 1),run:Lestaurtinib_02381_R3,Plate:MR004",30.1 nM
same,potency estimated from few doses,"SIK2; compound concentrations:100 nM and 1000 nM (sheet 'Lestaurtinib' of Supplementary Table 1),run:Lestaurtinib_02407_R1,Plate:MR005",50.7 nM
same,potency estimated from few doses,"SIK2; compound concentrations:100 nM and 1000 nM (sheet 'Lestaurtinib' of Supplementary Table 1),run:Lestaurtinib_02407_R2,Plate:MR005",52.5 nM
same,potency estimated from few doses,"SIK2; compound concentrations:100 nM and 1000 nM (sheet 'Lestaurtinib' of Supplementary Table 1),run:Lestaurtinib_02422_R2,Plate:MR006",9.74 nM
same,potency estimated from few doses,"SIK2; compound concentrations:100 nM and 1000 nM (sheet 'Lestaurtinib' of Supplementary Table 1),run:Lestaurtinib_02422_R3,Plate:MR006",52.6 nM
same,potency estimated from few doses,"SIK2; compound concentrations:100 nM and 1000 nM (sheet 'Lestaurtinib' of Supplementary Table 1),run:Lestaurtinib_02437_R1,Plate:MR007",50.6 nM
same,potency estimated from few doses,"SIK2; compound concentrations:100 nM and 1000 nM (sheet 'Lestaurtinib' of Supplementary Table 1),run:Lestaurtinib_02437_R3,Plate:MR007",7.45 nM
same,potency estimated from few doses,"SIK2; compound concentrations:100 nM and 1000 nM (sheet 'Lestaurtinib' of Supplementary Table 1),run:Lestaurtinib_02438_R2,Plate:MR008",41.4 nM
same,potency estimated from few doses,"SIK2; compound concentrations:100 nM and 1000 nM (sheet 'Lestaurtinib' of Supplementary Table 1),run:Lestaurtinib_02438_R3,Plate:MR008",34.7 nM
same,potency estimated from few doses,"SIK2; compound concentrations:100 nM and 1000 nM (sheet 'Lestaurtinib' of Supplementary Table 1),run:Lestaurtinib_02443_R1,Plate:MR009",49.3 nM
same,potency estimated from few doses,"SIK2; compound concentrations:100 nM and 1000 nM (sheet 'Lestaurtinib' of Supplementary Table 1),run:Lestaurtinib_02443_R2,Plate:MR009",51 nM
same,potency estimated from few doses,"SIK2; compound concentrations:100 nM and 1000 nM (sheet 'Lestaurtinib' of Supplementary Table 1),run:Lestaurtinib_02443_R3,Plate:MR009",51.1 nM
same,potency estimated from few doses,"SIK2; compound concentrations:100 nM and 1000 nM (sheet 'Lestaurtinib' of Supplementary Table 1),run:Lestaurtinib_02473_R2,Plate:MR010",44.2 nM
same,potency estimated from few doses,"SIK2; compound concentrations:100 nM and 1000 nM (sheet 'Lestaurtinib' of Supplementary Table 1),run:Lestaurtinib_02473_R3,Plate:MR010",30.1 nM
same,potency estimated from few doses,"SIK2; compound concentrations:100 nM and 1000 nM (sheet 'Lestaurtinib' of Supplementary Table 1),run:Lestaurtinib_02482_R2,Plate:MR011",52.3 nM
same,potency estimated from few doses,"SIK2; compound concentrations:100 nM and 1000 nM (sheet 'Lestaurtinib' of Supplementary Table 1),run:Lestaurtinib_02482_R3,Plate:MR011",44.9 nM
same,potency estimated from few doses,"SIK2; compound concentrations:100 nM and 1000 nM (sheet 'Lestaurtinib' of Supplementary Table 1),run:Lestaurtinib_02487_R2,Plate:MR012",47.8 nM
same,potency estimated from few doses,"SIK2; compound concentrations:100 nM and 1000 nM (sheet 'Lestaurtinib' of Supplementary Table 1),run:Lestaurtinib_02487_R3,Plate:MR012",59.5 nM
same,potency estimated from few doses,"SIK2; compound concentrations:100 nM and 1000 nM (sheet 'Lestaurtinib' of Supplementary Table 1),run:Lestaurtinib_02496_R1,Plate:MR013",44.2 nM
same,potency estimated from few doses,"SIK2; compound concentrations:100 nM and 1000 nM (sheet 'Lestaurtinib' of Supplementary Table 1),run:Lestaurtinib_02496_R3,Plate:MR013",40.2 nM
same,potency estimated from few doses,"SIK2; compound concentrations:100 nM and 1000 nM (sheet 'Lestaurtinib' of Supplementary Table 1),run:Lestaurtinib_02566_R2,Plate:MR014",48.9 nM
same,potency estimated from few doses,"SIK2; compound concentrations:100 nM and 1000 nM (sheet 'Lestaurtinib' of Supplementary Table 1),run:Lestaurtinib_02566_R3,Plate:MR014",62.6 nM
same,potency estimated from few doses,"SIK2; compound concentrations:100 nM and 1000 nM (sheet 'Lestaurtinib' of Supplementary Table 1),run:Lestaurtinib_02572_R1,Plate:MR015",46 nM
same,potency estimated from few doses,"SIK2; compound concentrations:100 nM and 1000 nM (sheet 'Lestaurtinib' of Supplementary Table 1),run:Lestaurtinib_02572_R2,Plate:MR015",51.5 nM
same,potency estimated from few doses,"SIK2; compound concentrations:100 nM and 1000 nM (sheet 'Lestaurtinib' of Supplementary Table 1),run:Lestaurtinib_02572_R3,Plate:MR015",51.6 nM
same,potency estimated from few doses,"SIK2; compound concentrations:100 nM and 1000 nM (sheet 'Lestaurtinib' of Supplementary Table 1),run:Lestaurtinib_02577_R1,Plate:MR016",51.5 nM
same,potency estimated from few doses,"SIK2; compound concentrations:100 nM and 1000 nM (sheet 'Lestaurtinib' of Supplementary Table 1),run:Lestaurtinib_02577_R2,Plate:MR016",44.8 nM
same,potency estimated from few doses,"SIK2; compound concentrations:100 nM and 1000 nM (sheet 'Lestaurtinib' of Supplementary Table 1),run:Lestaurtinib_02577_R3,Plate:MR016",46.9 nM
same,potency estimated from few doses,"SIK2; compound concentrations:100 nM and 1000 nM (sheet 'Lestaurtinib' of Supplementary Table 1),run:Lestaurtinib_02584_R1,Plate:MR017",51 nM
same,potency estimated from few doses,"SIK2; compound concentrations:100 nM and 1000 nM (sheet 'Lestaurtinib' of Supplementary Table 1),run:Lestaurtinib_02584_R2,Plate:MR017",49.6 nM
